Results as given in the supplement of paper PMC3334620.
Over roughly 33,000 sequences, “E-score (-0.5 to 0.5)” has its median near -0.015; the highest 2% begin near 0.3. The list comes from a sample in which the highest values are over-represented; it also holds similar and randomly drawn sequences.

target: T1, Abf1 (UniProt P14164); assay: PBM E-score (8-mer binding enrichment) (E-score (-0.5 to 0.5)); higher = stronger / more preferred TF binding; conditions: protein concentration: 200 nM; construct: GST-full length
T1 sequence: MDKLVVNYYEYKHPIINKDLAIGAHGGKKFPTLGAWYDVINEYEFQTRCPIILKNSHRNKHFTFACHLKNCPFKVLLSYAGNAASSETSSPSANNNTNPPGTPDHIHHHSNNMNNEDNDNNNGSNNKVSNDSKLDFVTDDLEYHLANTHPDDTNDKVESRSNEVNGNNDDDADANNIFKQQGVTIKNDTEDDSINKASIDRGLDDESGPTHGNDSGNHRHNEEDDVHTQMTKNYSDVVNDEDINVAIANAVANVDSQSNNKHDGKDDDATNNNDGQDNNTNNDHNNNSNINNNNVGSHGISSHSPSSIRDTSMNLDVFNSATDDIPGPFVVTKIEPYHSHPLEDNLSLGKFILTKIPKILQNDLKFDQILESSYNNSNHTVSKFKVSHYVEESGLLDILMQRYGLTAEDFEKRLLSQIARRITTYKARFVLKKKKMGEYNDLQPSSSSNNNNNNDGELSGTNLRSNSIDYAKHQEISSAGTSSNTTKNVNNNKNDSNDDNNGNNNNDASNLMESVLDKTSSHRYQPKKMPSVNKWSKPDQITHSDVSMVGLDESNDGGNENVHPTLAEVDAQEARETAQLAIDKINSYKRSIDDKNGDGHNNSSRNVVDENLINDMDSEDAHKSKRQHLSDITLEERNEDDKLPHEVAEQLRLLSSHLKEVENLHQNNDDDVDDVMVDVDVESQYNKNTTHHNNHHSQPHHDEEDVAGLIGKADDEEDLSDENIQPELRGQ
Description: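 Universal 'all 10-mer' protein binding microarrays (Agilent AMADID 015681) probed with GST-tagged S. cerevisiae TFs (full-length or DBD) made by in vitro transcription/translation (PURExpress), about 100-200 nM. Bound TF was detected with fluorescent anti-GST. Each ungapped 8-mer (which stands for itself and its reverse complement) is scored by the PBM enrichment score (E-score), a modified Wilcoxon-Mann-Whitney statistic from -0.5 to +0.5, computed with the Universal PBM Analysis Suite. Scale: above 0.35 generally sequence-specific binding.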

Row | Sequence | PBM E-score
1 | GGTATTGA | 0.00996
2 | TAATCGGA | 0.0729
3 | AATACGAT | 0.276
4 | ATCATGTA | 0.208
5 | AGAGTGGC | -0.251
6 | GACGACGA | 0.251
7 | GGACGAAA | 0.0999
8 | ATGATCTA | 0.297
9 | ATTACGGC | 0.184
10 | AGGGACCG | -0.0817
11 | GGTCCTGA | -0.0764
12 | GAGAGGAC | -0.077
13 | GATGTCCC | 0.209
14 | GGTCGCCA | -0.074
15 | CTTTACCC | -0.141
16 | TCACGCCA | 0.113
17 | GTTTATGA | 0.11
18 | AACCGGTC | -0.154
19 | GAGTGACA | 0.432
20 | AACACAAC | -0.029
21 | ACCGTCAA | 0.143
22 | CCCGCTCG | -0.0943
23 | ATCGTTTC | 0.325
24 | GGTAATAC | 0.099
25 | ACGATATC | 0.321
26 | ACGCGGAT | -0.024

Row | Sequence | PBM E-score
27 | CGCCGTCA | 0.199
28 | CACGCCGG | -0.0297
29 | CGACGCGA | -0.0138
30 | GCAAACGC | 0.00943
31 | ATCACGGG | 0.163
32 | AATATCAT | 0.391
33 | AAATATCA | 0.376
34 | GGCTTTAC | -0.225
35 | GCGCAACA | -0.123
36 | GGGGGCCA | -0.462
37 | ACTCGTGA | 0.162
38 | ACAATGAC | 0.107
39 | ACTTACCT | -0.165
40 | CTCTCGTC | 0.011
41 | AGATGATC | 0.176
42 | CGTACAGA | 0.308
43 | ATTTCCGG | 0.0492
44 | CCGTATAA | 0.418
45 | TGATGAAA | 0.0461
46 | AACGGCGA | 0.327
47 | CTCTCACC | -0.0855
48 | TGTACTAA | 0.0702
49 | GAGATCAA | 0.109
50 | CGTTATAA | 0.149
51 | AGTTCGGG | 0.0167
52 | TATGACCA | -0.0211

Row | Sequence | PBM E-score
53 | AACCGTCT | -0.0069
54 | AAACGACT | 0.152
55 | TGTCGTAA | 0.103
56 | CGTCACGC | 0.145
57 | AATGACAG | 0.16
58 | ATGGTTTC | -0.0221
59 | ATGATATG | 0.367
60 | CATCCATA | 0.0978
61 | ACTTTCAA | 0.159
62 | AATGGTCC | -0.0212
63 | CTAAGTGA | 0.327
64 | AATTGTCA | 0.335
65 | CCATTCGG | -0.0195
66 | ACACACGA | 0.279
67 | TCAGTAGA | -0.0357
68 | CGGTATCA | 0.204
69 | ATGGAGAA | -0.0924
70 | TGTTCGAA | -0.0208
71 | AATGTCAC | 0.416
72 | GTGATAAA | 0.412
73 | GTTAGCGA | 0.32
74 | CCCGTGCG | 0.054
75 | GCGTATCA | 0.109
76 | CAGCTTGA | -0.141
77 | ACGACGGG | 0.304
78 | CTGATGTA | -0.129

Row | Sequence | PBM E-score
79 | GGTACGGA | 0.13
80 | AAGTGACG | 0.352
81 | GAGATCGC | 0.164
82 | ACGAAGTA | 0.169
83 | ATTGTCAG | 0.141
84 | AAGTGACC | 0.252
85 | GGTCACTA | 0.281
86 | AAATGATA | 0.409
87 | CGGAAGTA | -0.0352
88 | CGTTTGGC | 0.0893
89 | GAGAATAA | 0.034
90 | CCGGGCCG | -0.129
91 | ACCTAACC | 0.0492
92 | GAACGATC | 0.298
93 | CGGATATA | 0.185
94 | ACGTCGAA | 0.163
95 | GCGGGAGC | -0.288
96 | TGAATTCA | 0.171
97 | CCACGATC | 0.335
98 | AGTATGAC | 0.186
99 | ACTGACAA | 0.129
100 | AAACGATA | 0.376
101 | GTACGGTA | 0.197
102 | AATCATCA | 0.317
103 | ATGATGCC | 0.0807
104 | CGATTGGC | -0.0866

Row | Sequence | PBM E-score
105 | GCGTACCA | -0.0406
106 | AATGCCAG | -0.155
107 | AGATGCCC | -0.144
108 | AGTGGTTA | 0.0354
109 | GTTTCGTA | 0.26
110 | GGACGACA | 0.299
111 | TGGTACCA | -0.123
112 | GGAGCCTA | -0.064
113 | ACGAATGA | 0.304
114 | GGTGACAA | 0.423
115 | ATATCATG | 0.297
116 | AATGATAC | 0.288
117 | CTTAGTGA | 0.305
118 | CACAAAGA | 0.0323
119 | GAGGTATC | 0.047
120 | ATATACGG | 0.339
121 | AAATTCGC | 0.0441
122 | GTGGAGAA | 0.0678
123 | AAGTCACG | 0.268
124 | CAGCAGGA | -0.0545
125 | ACCGTATG | 0.27
126 | ATCGTGTA | 0.376
127 | ACCACCTA | -0.168
128 | AAAGAAGG | -0.118
129 | AACGTATA | 0.1
130 | CCTACGAG | 0.163

Row | Sequence | PBM E-score
131 | CCTATTCC | -0.139
132 | CCGTACGA | 0.451
133 | CCTCGTAA | 0.131
134 | ATCATGAG | 0.238
135 | AACAGCAC | -0.13
136 | CCGTTTTA | 0.203
137 | GTAGTCAA | 0.106
138 | AGGTCCAC | -0.0594
139 | CCACTACA | -0.0773
140 | GAGGAACA | -0.095
141 | CTTGATCA | 0.183
142 | ATAACCCA | -0.0314
143 | ACGAAGTG | 0.301
144 | ACGACAGG | 0.05
145 | ATAGTGAT | 0.436
146 | CGTGATAC | 0.23
147 | CATCGTGG | 0.0192
148 | AGGTCGAT | 0.132
149 | CCCTCGTA | 0.126
150 | AACGAACA | 0.215
151 | TAAGATCA | 0.314
152 | TCATGAAA | 0.00026
153 | CTACGGCA | 0.291
154 | AGTGAAGG | -0.145
155 | ACATCACC | 0.353
156 | ATGTTACG | 0.087

Row | Sequence | PBM E-score
157 | GACACGGA | 0.167
158 | GAGCTGCC | -0.0575
159 | ACAGTGAC | 0.259
160 | ACACGACA | 0.368
161 | CTCGAATC | -0.0489
162 | AAAGAGTG | -0.101
163 | CGACGATC | 0.298
164 | ATGATCAA | 0.273
165 | AGCGTACA | -0.121
166 | GTGACATA | 0.43
167 | AGCGTTTA | -0.153
168 | CATTCGTC | 0.222
169 | AGTCACTG | 0.0546
170 | GGCTCGAC | -0.0785
171 | AAATACGG | 0.314
172 | CGTCACTC | 0.173
173 | GAGCACTA | 0.0823
174 | CCGATATA | 0.0343
175 | GTCATCAC | 0.334
176 | ACGTCGTA | 0.228
